ALDH1A1 inh: qHTS Assay for Inhibitors of Aldehyde Dehydrogenase 1 (ALDH1A1). Purified ALDH1A1, NADH fluorescence, propionaldehyde substrate. Potency, µM (top dose mostly 75.3 µM), usual class: inhibitors. actives 7.3% (n = 220,000). AID 1030, 2008; active = well fitted inhibition curve with a large enough effect, not every such curve was filed as active; inconclusive = small, poorly fitted or top-dose-only effect, or another doubt; inactive = no such curve, though single readings can be large or run the other way
KDM4E inh: qHTS Assay for Inhibitors of Human Jumonji Domain Containing 2E (JMJD2E); actives 1.6% (n = 230,000); JMJD2E catalytic domain, FDH-coupled NADH fluorescence (FDH is formaldehyde dehydrogenase); AID 2147, 2009; Lysine-specific demethylase 4E (Homo sapiens), B2RXH2; Potency, µM (titrated, usually from 57.1 µM), usual class: inhibitors; active = well fitted inhibition curve with a large enough effect, not every such curve was filed as active; inconclusive = small, poorly fitted or top-dose-only effect, or another doubt; inactive = no such curve, though single readings can be large or run the other way; note: nearly all actives have a fitted effect of over 50% in size
HTT aggregate: qHTS Multiplex Assay to Identify Dual Action Probes in a Cell Model of Huntington: Aggregate Formation (GFP); PC12 HttQ103-GFP aggregates, Acumen cytometry, 40 h; Potency, µM (highest dose often 46.1 µM), most hits filed as inhibitors; actives 1.1% (n = 220,000); AID 1688, 2009; note: nearly all actives have a fitted effect of over 60% in size
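Multiplexed with ATP-based cell death, this channel scores GFP aggregates in PC12 cells expressing inducible HTTex1-Q103-GFP. Induction used 100 nM tebufenozide; compounds were tested in concentration series.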
CBFb-RUNX1 inh: qHTS Assay for Compounds Blocking the Interaction Between CBF-beta and RUNX1 for the Treatment of Acute Myeloid Leukemia; AlphaScreen CBFb-His/RUNX1-biotin binding, biochemical; 230,000 tested, under 10 active; Potency, µM (series often up to 59.8 µM), actives largely listed as inhibitors; Runt-related transcription factor 1 (Homo sapiens) + Core-binding factor subunit beta …
Target sequence (Q01196 whole entry, looked up): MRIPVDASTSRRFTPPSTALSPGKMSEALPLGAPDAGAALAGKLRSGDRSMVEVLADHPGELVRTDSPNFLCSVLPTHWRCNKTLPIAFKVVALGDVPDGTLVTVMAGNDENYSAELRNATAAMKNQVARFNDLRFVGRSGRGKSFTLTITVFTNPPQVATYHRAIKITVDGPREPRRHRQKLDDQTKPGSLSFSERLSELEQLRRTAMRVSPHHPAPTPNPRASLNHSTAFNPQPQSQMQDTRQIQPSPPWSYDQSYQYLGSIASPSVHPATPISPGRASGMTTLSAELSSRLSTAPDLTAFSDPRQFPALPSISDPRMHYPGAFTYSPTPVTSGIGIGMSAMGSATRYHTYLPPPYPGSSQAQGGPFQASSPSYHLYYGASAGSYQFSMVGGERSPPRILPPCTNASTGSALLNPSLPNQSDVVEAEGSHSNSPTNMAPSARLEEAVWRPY
Target sequence (Q13951 whole entry, looked up): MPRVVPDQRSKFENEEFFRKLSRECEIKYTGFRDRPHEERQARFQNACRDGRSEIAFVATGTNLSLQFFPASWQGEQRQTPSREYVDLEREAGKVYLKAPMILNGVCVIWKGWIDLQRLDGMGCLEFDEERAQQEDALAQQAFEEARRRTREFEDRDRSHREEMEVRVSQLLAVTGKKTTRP
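Inhibition was taken as any reduction in AlphaScreen signal from the CBF-beta–RUNX1 pair (His and biotin tags, 30 nM each), measured after compound (15 min) and bead (90 min) incubations at room temperature.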
HPGD block: qHTS Assay for Inhibitors of HPGD (15-Hydroxyprostaglandin Dehydrogenase); purified HPGD, NADH fluorescence kinetic, PGE2 substrate; Potency, µM, most hits filed as inhibitors; actives 4.3% (n = 150,000); AID 894, 2007; active = well fitted inhibition curve with a large enough effect, not every such curve was filed as active; inconclusive = small, poorly fitted or top-dose-only effect, or another doubt; inactive = no such curve, though single readings can be large or run the other way
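20 nM HPGD preincubated 15 min at room temperature with compound in 50 mM Tris-HCl pH 8, 0.01% Tween 20. Started with 1 mM NAD+ and 30 uM prostaglandin E2; NADH fluorescence (360/450 nm) read 5 times over 30-s intervals, last minus first.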
HTT cytoprotect: qHTS Multiplex Assay to Identify Dual Action Probes in a Cell Model of Huntington: Cytoprotection (ATP). actives 0.14% (n = 230,000). AID 1471, 2008. Potency, µM (highest dose often 56.4 µM), actives largely listed as activators. PC12 HTT-Q103 induced, cytoprotection, ATP luminescence, 40 h; note: nearly all actives have a fitted effect of over 45% in size
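Compounds added alongside 100 nM tebufenozide, which induces toxic Q103 huntingtin exon 1-GFP in stable PC12 cells; surviving cells quantified by luminescent ATP measurement. Medium: phenol red-free DMEM, 5% equine and 5% calf serum.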
Of the large screens only hits and unclear results are named; the others gave an inactive call; ! = repeats disagree. Only some compounds are listed: those with a hit (about 9.8% of all), similar ones and a draw of the others. Unless noted, calls come from the whole dose curve; as a rule, active = well fitted curve in the direction sought with a large enough effect; inconclusive = small, poorly fitted or top-dose-only effect, or another doubt; inactive = no such curve, though single readings can be large; an effect the other way counts as inactive or inconclusive.

CCc1nnc(NC(=O)CSc2nnc(CNc3ccc(F)cc3)n2C2CCCCC2)s1	ALDH1A1 inh 10µM, KDM4E inh inconclusive
CC(=O)Oc1ccc(N2C(=O)CCC2=O)cc1	none
CC1CN=C(N(C(=O)Nc2ccccc2)c2ccc(S(=O)(=O)N3CCOCC3)cc2)S1 (stereo unspecified)	HPGD block 20µM
Cc1cc(NC(=O)c2cc(-c3cccs3)on2)no1	ALDH1A1 inh inconclusive, HTT aggregate 7.1µM (no result: HPGD block)
CCOC(=O)c1cnc2c(c(C)nn2CC)c1NC1CC1	none (no result: HPGD block)
COc1ccc(-c2nc3cnc(N4CCOCC4)nc3n(C[C@H]3CCCO3)c2=O)cc1	ALDH1A1 inh inconclusive (no result: KDM4E inh, HTT aggregate, CBFb-RUNX1 inh, HPGD block)
C#CCOc1ccc(C(=O)N(C)c2ccccc2I)cc1	none (no result: ALDH1A1 inh, KDM4E inh, HTT aggregate, HPGD block, HTT cytoprotect)
CC(C)CCNC(=O)c1ccc2c(SCC(=O)O)c3c(nc2c1)CCC3	none (no result: ALDH1A1 inh, HPGD block)
COc1cc(NC(=S)N2CCN(C)CC2)c(OC)cc1Cl	none (no result: HPGD block)
CS(=O)(=O)N1CCC[C@@]2(CCN(Cc3ccc(C#N)cc3)C2)C1	none (no result: KDM4E inh, HTT aggregate, CBFb-RUNX1 inh)
Cc1ccc(S(=O)(=O)NC(C)(C)CSc2nnc(Nc3ccccc3)s2)cc1	ALDH1A1 inh 20µM
c1ccc(Cn2nnnc2CN2CCN(c3ncccn3)CC2)cc1	ALDH1A1 inh 11.2µM
CCNc1nc(NCC)nc(N(n2cnnc2)S(=O)(=O)c2ccc(C)cc2)n1	ALDH1A1 inh inconclusive, HTT aggregate inconclusive
Cc1cc(C)nc(SCNC(=O)c2ccc(F)cc2)n1	HPGD block 14.1µM
CS(=O)(=O)N(CC(=O)NCc1cccnc1)C1CCCCC1	none (no result: HPGD block)
Cn1c(Cc2nc(-c3cnccn3)no2)nnc1SCC(=O)Nc1ccccc1	none (no result: ALDH1A1 inh, HPGD block)
CC(=O)Nc1ccc(NC(=O)CCNS(=O)(=O)c2cccc3nsnc23)cc1	ALDH1A1 inh 12.6µM (no result: HPGD block)
COc1ccc(N=C2NC(=O)/C(=C\C=C\c3ccco3)S2)cc1	ALDH1A1 inh 11.2µM, KDM4E inh inconclusive, CBFb-RUNX1 inh inconclusive (no result: HPGD block)
CS(=O)(=O)c1ccc2nc(NC(=O)CCC(=O)c3cccs3)sc2c1	HTT aggregate 0.79µM
CCc1nnc(NS(=O)(=O)c2ccc(N/C=C\C(=O)c3ccc(C)cc3)cc2)s1	ALDH1A1 inh inconclusive, HPGD block 25.1µM
O=C(OCc1nnc(-c2ccccc2)o1)c1cn(-c2ccccc2)nc1-c1ccccc1	none
O=C(O)c1ccc(N2C(=O)CC(SC(=NCc3ccc4c(c3)OCO4)Nc3ccc(F)cc3)C2=O)cc1 (stereo unspecified)	none (no result: HPGD block, HTT cytoprotect)
NNC(=O)c1csc(-c2cccc(C(F)(F)F)c2)n1	ALDH1A1 inh 4.47µM (no result: HPGD block)
O=C(CN1CCC(n2nnc3cc(C(F)(F)F)ccc32)CC1)NNC(=O)c1ccco1	none (no result: HPGD block)
CC(=O)c1cccc(NC(=O)Cn2nc(-c3ccc(Cl)cc3)ccc2=O)c1	ALDH1A1 inh 7.9µM (no result: HPGD block)
S=c1[nH]nc(C2CCCCC2)n1/N=C/c1cccs1	ALDH1A1 inh 22µM, HPGD block 13µM
O=C(/C=C/c1ccc(F)cc1)c1cc(Br)ccc1O	none (no result: ALDH1A1 inh, HPGD block)
O=C(CC1C(=O)NCCN1Cc1ccc(-c2ccccc2)cc1)NCCCn1cccn1 (stereo unspecified)	none (no result: HPGD block)
CCOC(=O)C1CCCCN1Cc1cccc(OC)c1OC (stereo unspecified)	ALDH1A1 inh inconclusive, KDM4E inh inconclusive
O=C1C2C3C=CC(CNS(=O)(=O)c4ccccc4[N+](=O)[O-])(O3)C2C(=O)N1c1ccccc1 (stereo unspecified)	ALDH1A1 inh 0.89µM, HTT aggregate inconclusive (no result: HPGD block, HTT cytoprotect)
O=c1cc(-c2ccc(O)cc2)oc2ccc(O)cc12	HPGD block 20µM
Cc1ccc(NC(=O)CCc2nc3ccccc3s2)c(O)c1	none (no result: HPGD block)
O=C(O)c1cc2ccccc2c2cc(Br)ccc12	none (no result: HPGD block)
C=CCOC(=O)C1=C(C)NC(C)=C(C(=O)OCC=C)C1c1ccc(C)o1	none (no result: ALDH1A1 inh, HPGD block)
Cc1cccc(Nc2nnc(SCC(=O)Nc3ccccc3[N+](=O)[O-])s2)c1C	ALDH1A1 inh 1.3µM, HPGD block inconclusive
CCn1c(=O)c2c(nc3n2CCCN3CCc2ccccc2)n(C)c1=O	none
Cc1cc(I)ccc1Nc1c(C(=O)NOCC2CC2)cc(F)c(F)c1F	none (no result: ALDH1A1 inh, KDM4E inh, HTT aggregate, HPGD block, HTT cytoprotect)
COc1ccc(/C=C2/N=C(SCC(=O)Nc3cc(C)on3)N(c3ccccc3)C2=O)cc1	KDM4E inh inconclusive
CCOc1ccc(CCNC(=O)CSc2nnnn2C)cc1OCC	none (no result: HPGD block)
Cc1cc2cc(CNC(=O)c3cccs3)ccc2n1C	CBFb-RUNX1 inh inconclusive, HPGD block 2.8µM (no result: HTT cytoprotect)
CCOC(=O)c1ccccc1O	none (no result: ALDH1A1 inh, KDM4E inh, CBFb-RUNX1 inh, HPGD block)
CCC(=O)N1CCc2cc(S(=O)(=O)Nc3ccc4c(c3)OCCO4)ccc21	HTT aggregate 7.9µM
C[C@@H](O)CCC[C@H](O)/C=C/[C@@H]1[C@@H](C/C=C\CCCC(=O)O)[C@@H](O)C[C@H]1O	none (no result: HTT aggregate)
C=Cc1c(C)/c2[n-]/c1=C\c1[n-]c(c(CC)c1C)/C=c1\[n-]c3c(c1C)C(=O)C(C(=O)[O-])C=3c1[n-]c(c(C)c1CCC(=O)[O-])\C=2.[Cu].[Na+].[Na+] (stereo unspecified)	ALDH1A1 inh inconclusive, KDM4E inh 7.9µM, HPGD block 25µM (no result: CBFb-RUNX1 inh)
O=C(COc1c(Br)cc(Br)c2cccnc12)N1CCc2ccccc2C1	ALDH1A1 inh 11.2µM, KDM4E inh inconclusive, HTT aggregate inconclusive, HPGD block 17.8µM
O=C(Nc1ccccc1)Nc1ccc2nnsc2c1	ALDH1A1 inh inconclusive (no result: HPGD block)
Cc1ccc2nc(N3C(=O)C(O)=C(C(=O)c4cc5ccccc5o4)C3c3cccs3)sc2c1 (stereo unspecified)	ALDH1A1 inh 20µM
Cc1ccccc1C(=O)Nc1nnc(-c2cccnc2)o1	HTT aggregate inconclusive (no result: HPGD block)
c1csc(Cc2nn3c(-c4ccncc4)nnc3s2)c1	ALDH1A1 inh inconclusive, HTT aggregate 10µM
O=C(COC(=O)C1CC2C=CC1C2)Nc1ccccc1F (stereo unspecified)	ALDH1A1 inh 13µM (no result: HPGD block)
NC(=O)C1CCN(c2nnnn2-c2ccccc2)CC1	ALDH1A1 inh inconclusive
CCOC(=O)c1ccc(N2Cc3ccccc3C2)cc1O	ALDH1A1 inh 20µM
NC(=O)C1CCN(C(=O)CNC(=O)c2ccccc2)CC1	none (no result: HPGD block)
